The source made the active and inactive calls.
What was measured:
[1] = small molecules captured by biotinylated probe aFSTL3 – biochemical, small-molecule microarray, fluorescence 635/667, stem cell growth factor project, primary screen (AID 1064); settings: higher = more signal;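 further: measures binding of the biotinylated anti-FSTL3 antibody to printed compounds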
[2] = binders from COS7 lysate, DM2A8 probe, primary screen, torsin A project, cell lysate, small-molecule microarray, fluorescence 635/667 (AID 1065); settings: higher = more signal, COS7 lysate expressing mutant human TOR1A
[3] = small molecules captured by biotinylated probe aFGF2 – biochemical, small-molecule microarray, fluorescence 635/667, stem cell growth factor project, primary screen (AID 1067); settings: higher = more signal;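 further: measures binding of biotinylated aFGF2 protein to printed compounds on slides; z-score merges feature fluorescence and signal-to-noise across triplicate slides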
[4] = small molecules captured by biotinylated probe aFGF10 – biochemical, small-molecule microarray, fluorescence 635/667, stem cell growth factor project, primary screen (AID 1071); settings: higher = more signal;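 further: score merges 667 nm spot intensity and signal to noise from triplicate slides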
[5] = molecular target: Neurogenic locus notch homolog protein 2 (Homo sapiens) (UniProt Q04721); assay: small molecules binding Notch2 protein – biochemical, small-molecule microarray, 635 nm fluorescence, stem cell growth factors, primary screen (AID 1073); settings: higher = more signal
Neurogenic locus notch homolog protein 2 (Homo sapiens), sequence (Q04721 whole entry, looked up, canonical isoform): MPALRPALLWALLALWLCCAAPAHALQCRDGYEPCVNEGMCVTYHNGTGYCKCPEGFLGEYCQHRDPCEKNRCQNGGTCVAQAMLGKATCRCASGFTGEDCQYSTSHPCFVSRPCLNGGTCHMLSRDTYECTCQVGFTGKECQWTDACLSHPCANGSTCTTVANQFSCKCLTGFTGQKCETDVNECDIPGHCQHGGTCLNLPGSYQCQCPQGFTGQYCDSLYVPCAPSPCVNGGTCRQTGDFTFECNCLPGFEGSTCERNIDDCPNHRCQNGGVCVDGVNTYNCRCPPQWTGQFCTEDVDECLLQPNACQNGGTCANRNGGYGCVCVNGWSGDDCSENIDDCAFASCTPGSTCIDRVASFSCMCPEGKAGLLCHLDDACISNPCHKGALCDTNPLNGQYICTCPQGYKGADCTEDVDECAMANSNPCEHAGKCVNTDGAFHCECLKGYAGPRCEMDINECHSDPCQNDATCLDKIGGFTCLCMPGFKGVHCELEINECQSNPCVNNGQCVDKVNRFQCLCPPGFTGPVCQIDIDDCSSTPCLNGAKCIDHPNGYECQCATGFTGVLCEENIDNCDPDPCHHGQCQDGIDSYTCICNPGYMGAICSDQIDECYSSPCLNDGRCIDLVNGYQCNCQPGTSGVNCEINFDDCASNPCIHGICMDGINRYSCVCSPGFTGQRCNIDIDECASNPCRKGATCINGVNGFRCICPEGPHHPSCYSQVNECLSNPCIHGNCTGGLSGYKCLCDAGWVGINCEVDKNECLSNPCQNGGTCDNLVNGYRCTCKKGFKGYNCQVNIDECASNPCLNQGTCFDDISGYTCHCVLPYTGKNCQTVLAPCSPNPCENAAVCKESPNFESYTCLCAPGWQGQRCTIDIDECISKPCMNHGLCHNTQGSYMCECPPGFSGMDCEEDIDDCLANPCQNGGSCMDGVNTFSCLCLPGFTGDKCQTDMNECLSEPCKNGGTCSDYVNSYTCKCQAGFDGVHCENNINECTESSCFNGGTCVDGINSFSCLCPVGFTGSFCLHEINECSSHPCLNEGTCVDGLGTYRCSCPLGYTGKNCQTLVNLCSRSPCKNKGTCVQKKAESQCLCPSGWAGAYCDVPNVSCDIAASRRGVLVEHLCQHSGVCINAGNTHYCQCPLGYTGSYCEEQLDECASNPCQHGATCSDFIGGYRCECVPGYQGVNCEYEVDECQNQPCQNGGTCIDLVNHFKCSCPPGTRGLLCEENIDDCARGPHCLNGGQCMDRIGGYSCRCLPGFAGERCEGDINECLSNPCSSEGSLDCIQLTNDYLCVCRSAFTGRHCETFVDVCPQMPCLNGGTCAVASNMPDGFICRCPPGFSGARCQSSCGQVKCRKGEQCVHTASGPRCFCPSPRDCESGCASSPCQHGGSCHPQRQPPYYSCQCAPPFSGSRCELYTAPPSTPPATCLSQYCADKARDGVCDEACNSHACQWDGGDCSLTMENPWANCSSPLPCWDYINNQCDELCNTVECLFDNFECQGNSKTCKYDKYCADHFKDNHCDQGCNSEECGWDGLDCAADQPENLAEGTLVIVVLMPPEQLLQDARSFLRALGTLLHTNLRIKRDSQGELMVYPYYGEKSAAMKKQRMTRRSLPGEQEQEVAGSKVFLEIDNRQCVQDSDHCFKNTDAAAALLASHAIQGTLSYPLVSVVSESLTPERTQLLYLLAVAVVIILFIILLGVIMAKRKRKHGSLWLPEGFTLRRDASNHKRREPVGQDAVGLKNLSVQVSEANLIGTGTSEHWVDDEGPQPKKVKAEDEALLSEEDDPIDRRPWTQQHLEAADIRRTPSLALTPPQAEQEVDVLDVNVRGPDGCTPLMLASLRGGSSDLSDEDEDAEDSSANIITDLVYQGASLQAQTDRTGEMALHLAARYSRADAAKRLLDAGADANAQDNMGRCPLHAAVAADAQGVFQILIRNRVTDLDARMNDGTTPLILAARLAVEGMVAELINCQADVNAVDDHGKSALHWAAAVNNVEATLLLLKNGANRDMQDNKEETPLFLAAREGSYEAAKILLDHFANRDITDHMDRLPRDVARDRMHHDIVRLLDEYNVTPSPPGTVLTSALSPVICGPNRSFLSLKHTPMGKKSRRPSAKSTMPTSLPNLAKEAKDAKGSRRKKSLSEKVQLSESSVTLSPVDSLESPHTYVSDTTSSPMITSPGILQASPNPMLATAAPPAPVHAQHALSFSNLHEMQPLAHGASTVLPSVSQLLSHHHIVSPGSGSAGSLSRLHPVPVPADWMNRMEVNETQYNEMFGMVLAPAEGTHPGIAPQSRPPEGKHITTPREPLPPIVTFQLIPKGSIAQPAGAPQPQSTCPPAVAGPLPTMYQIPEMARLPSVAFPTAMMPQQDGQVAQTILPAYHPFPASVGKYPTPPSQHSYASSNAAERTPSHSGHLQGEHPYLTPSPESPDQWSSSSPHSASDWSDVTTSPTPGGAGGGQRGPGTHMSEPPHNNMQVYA

[6] = molecular target: Pro-neuregulin-1, membrane-bound isoform (Homo sapiens) (UniProt Q02297); assay: small molecules binding neuregulin-1 protein – biochemical, small-molecule microarray, fluorescence 635/667, psychiatric disease protein project, primary screen (AID 1075); settings: NRG1 binding, 635 nm fluorescence, higher = more signal;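 further: score combines 667 nm spot fluorescence with signal to noise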
Pro-neuregulin-1, membrane-bound isoform (Homo sapiens), sequence (Q02297 whole entry, looked up, the tested form may be a part, canonical isoform): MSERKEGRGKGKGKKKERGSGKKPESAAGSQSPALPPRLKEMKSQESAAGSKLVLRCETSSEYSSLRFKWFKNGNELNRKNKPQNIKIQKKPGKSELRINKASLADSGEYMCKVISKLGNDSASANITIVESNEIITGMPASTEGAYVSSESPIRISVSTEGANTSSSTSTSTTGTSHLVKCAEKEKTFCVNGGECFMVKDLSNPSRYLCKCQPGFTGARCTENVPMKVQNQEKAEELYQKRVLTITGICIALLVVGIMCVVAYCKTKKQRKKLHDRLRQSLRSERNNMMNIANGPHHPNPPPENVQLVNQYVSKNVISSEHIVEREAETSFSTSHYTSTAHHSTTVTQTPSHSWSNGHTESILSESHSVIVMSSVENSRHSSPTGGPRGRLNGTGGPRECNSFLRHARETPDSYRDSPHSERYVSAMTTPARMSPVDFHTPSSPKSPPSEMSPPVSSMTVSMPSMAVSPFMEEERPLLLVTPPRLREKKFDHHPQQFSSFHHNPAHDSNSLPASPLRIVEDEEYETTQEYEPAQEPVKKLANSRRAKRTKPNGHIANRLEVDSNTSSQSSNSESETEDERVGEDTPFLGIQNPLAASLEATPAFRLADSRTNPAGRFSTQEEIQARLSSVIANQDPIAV

[7] = system: Neuregulin-1 EGF-like domain; assay: small molecules binding NRG1 EGF domain – biochemical, small-molecule microarray, 635 nm fluorescence, primary screen (AID 1081); settings: higher = more signal;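 further: binding of the protein to compounds printed on small-molecule microarray slides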
[8] = FRG1 expression reporter modulators in myotubes – cell-based, C2C12 myotubes, firefly/Renilla luciferase, luminescence, FRG1 inhibition for FSHD, primary screen (AID 1084); settings: FRG1 promoter luciferase, higher = more signal, called active from +8 up or from −8 down
[9] = small molecules captured by biotinylated probe aFST – biochemical, small-molecule microarray, fluorescence 635/667, stem cell growth factor project, primary screen (AID 1086); settings: higher = more signal;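 further: score merges 667 nm fluorescence with signal-to-noise of each printed compound spot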
[10] = binders of probe aHhip on microarray, primary screen, stem cell growth factor project, biochemical, small-molecule microarray, fluorescence 635/667 (AID 1087); settings: higher = more signal;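 further: score merges spot fluorescence at 667nm with spot signal to noise ratio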
[11] = system: PRMT1 (protein arginine N-methyltransferase 1); assay: small molecules binding arginine methyltransferase PRMT1 – biochemical, small-molecule microarray, 635 nm fluorescence, primary screen (AID 1088); settings: higher = more signal;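 further: binding of Prmt1 protein to compounds spotted on small-molecule microarray slides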
[12] = growth effects on S. cerevisiae YJM789 – YJM789 clinical isolate, OD600, 24 h, basal, primary screen (AID 1089); settings: higher = more signal, called active from +8 up or from −8 down;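 further: growth of clinical yeast isolate S. cerevisiae YJM 789 seeded 1000 cells per well; test concentration not given here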
[13] = S. pombe growth modifiers, basal conditions – strain 972, OD600, 24 h, no modulator, primary screen (AID 1090);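 further: basal condition with compound alone and no growth modifier present; test concentration not given here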; settings: S. pombe 972 growth, higher = more signal, called active from +8 up or from −8 down
[14] = budding yeast growth modifiers under rapamycin – strain BY4716, OD600, 96 h, primary screen (AID 1091); further: test concentration not given here; settings: S. cerevisiae BY4716 + rapamycin, higher = more signal, called active from +8 up or from −8 down
[15] = molecular target: Torsin-1A-interacting protein 2 (Homo sapiens) (UniProt Q8NFQ8); assay: small molecules binding lysate-expressed LULL1 – cell lysate, human LULL1 lysate, 635/667 nm fluorescence, primary screen (AID 1092); settings: small-molecule microarray, hLULL1 lysate binding, 635 nm fluorescence; higher = more signal;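 further: probe is lysate of COS7 cells overexpressing human LULL1; score merges per-feature 667 nm fluorescence with signal-to-noise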
Torsin-1A-interacting protein 2 (Homo sapiens), sequence (Q8NFQ8 whole entry, looked up): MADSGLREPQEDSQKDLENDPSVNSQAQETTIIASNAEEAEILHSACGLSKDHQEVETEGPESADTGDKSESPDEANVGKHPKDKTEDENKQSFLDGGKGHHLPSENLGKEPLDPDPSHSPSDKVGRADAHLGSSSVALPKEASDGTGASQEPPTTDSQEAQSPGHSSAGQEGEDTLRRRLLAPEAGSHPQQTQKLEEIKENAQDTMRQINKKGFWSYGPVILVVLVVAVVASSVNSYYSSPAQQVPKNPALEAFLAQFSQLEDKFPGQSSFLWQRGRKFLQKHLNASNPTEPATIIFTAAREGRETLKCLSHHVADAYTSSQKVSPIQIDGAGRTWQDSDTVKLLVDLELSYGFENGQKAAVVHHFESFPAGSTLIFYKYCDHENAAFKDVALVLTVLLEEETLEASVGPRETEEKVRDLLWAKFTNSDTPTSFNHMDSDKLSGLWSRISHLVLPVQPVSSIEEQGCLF

[16] = optical density change of DRC41 E. coli – strain DRC41, OD650, 24 h, E. coli filamentation project, primary screen (AID 1093);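 further: MC1000 strain lacking acrAB efflux and sulA so SOS filamentation is blocked; test concentration not given here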; settings: E. coli DRC41 growth, higher = more signal, called active from +8 up or from −8 down
[17] = probe aLefty2 binding to arrayed compounds – biochemical, biotinylated probe, 635/667 nm fluorescence, primary screen (AID 1094); settings: small-molecule microarray, higher = more signal;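 further: score merges spot fluorescence near 667 nm with spot signal-to-noise ratio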
[18] = system: Noggin (protein binding on small-molecule microarray); assay: small molecules binding Noggin protein – biochemical, 635/667 nm fluorescence, primary screen (AID 1095); settings: 635 nm fluorescence, higher = more signal;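 further: score merges 667 nm feature fluorescence with signal to noise over triplicate slides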
[19] = molecular target: Neurogenic locus notch homolog protein 3 (Homo sapiens) (UniProt Q9UM47); assay: small molecules binding NOTCH3 protein – biochemical, 635/667 nm fluorescence, primary screen (AID 1096); settings: small-molecule microarray, 635 nm fluorescence, higher = more signal
[20] = probe aEGFR binding to arrayed compounds – biochemical, biotinylated probe, 635/667 nm fluorescence, primary screen (AID 1097); settings: small-molecule microarray, higher = more signal;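 further: probe is a biotinylated anti-EGFR antibody binding compounds printed on slides; score combines fluorescence near 667 nm and signal to noise of each spot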

SMILES | composite z-score [1] | composite z-score [2] | composite z-score [3] | composite z-score [4] | composite z-score [5] | composite z-score [6] | composite z-score [7] | z-score [8] | composite z-score [9] | composite z-score [10] | composite z-score [11] | z-score [12] | z-score [13] | z-score [14] | composite z-score [15] | z-score [16] | composite z-score [17] | composite z-score [18] | composite z-score [19] | composite z-score [20]
C=CC1c2cc(O)c(OC)cc2CCN1C (stereo not given) | 0.0043 | -0.231 | -0.103 | 0.275 | -0.208 | 0.0582 | 1.06 | -0.201 (inactive) | 0.0531 | 0.0373 | -0.648 | -0.763 (inactive) | -0.819 (inactive) | 0.0904 (inactive) | 0.134 | -0.223 (inactive) | 0.0112 | -0.542 | -0.821 | -0.135
C=C(COC)/C(=C/C[C@@H](OC(C)=O)c1ccccc1OCCO)c1cnc2ccccc2c1 | -0.0428 | 1.58 | -0.0695 | 0.339 | 1.03 | 1.23 | 1.13 | -0.305 (inactive) | 0.278 | -0.169 | 1.56 | 0.27 (inactive) | -0.614 (inactive) | -0.112 (inactive) | 0.895 | 0.359 (inactive) | -0.154 | 1.64 | 1.09 | -0.0828
C=CCN1C(=O)[C@]2(O[C@H](CCn3cc([C@H](O)c4ccccc4)nn3)[C@@H]([Si](C)(C)c3ccc(OC)cc3)[C@@H]2C)c2cc(NC(=O)c3ccc(OC)cc3)ccc21 | -0.255 | 0.39 | -0.112 | 0.141 | 0.603 | 0.0976 | 0.519 | -2.62 (inactive) | 0.0019 | 0.0722 | 1.55 | 0.323 (inactive) | -0.532 (inactive) | 0.567 (inactive) | 0.744 | 0.252 (inactive) | 0.0352 | 0.423 | 0.907 | -0.152
CC(C)NC(=O)[C@@H]1c2ccccc2C(=O)N(Cc2ccc(OC(F)(F)F)cc2)[C@H]1c1ccc(CO)cc1 | 0.33 | -0.0722 | 0.242 | 0.625 | 1.05 | 0.765 | 1 | -1.05 (inactive) | 1.35 | 2.21 | 1.54 | 0.0263 (inactive) | -1.24 (inactive) | -1.51 (inactive) | 2.67 | -1.48 (inactive) | 0.734 | 0.756 | 1.11 | 0.587
CCCC#C[Si](O[C@H](CC)c1cn(Cc2ccccc2)nn1)(C(C)C)C(C)C | -0.0658 | 0.0418 | 0.0252 | 0.435 | 0.734 | 0.53 | 1.02 | 0.403 (inactive) | 0.278 | -0.166 | 1.49 | -1.25 (inactive) | -14.6 (active) | -3.55 (inactive) | 1.72 | 0.657 (inactive) | 0.052 | 1.31 | 1.09 | 0.0458
C=C(CCCC)/C(=C/C[C@H](OC(=O)c1ccncc1)c1ccccc1OCCO)c1cc(C(=O)OC)ccc1OC | -0.17 | 0.963 | -0.0591 | 0.845 | 0.101 | -0.217 | 0.787 | 0.908 (inactive) | 0.416 | -0.0237 | 1.34 | 0.47 (inactive) | 0.333 (inactive) | 1.42 (inactive) | 2.31 | 0.588 (inactive) | -0.0942 | 0.502 | 0.647 | -0.15
CC(=O)OCC1C2CC[C@H]3C(OCc4ccc(F)cc4C(F)(F)F)OC[C@]4(C)[C@H]3C2=C(CN4C(=O)OC(C)(C)C)[C@H](C)C1COC(C)=O (stereo not given in full) | 0.496 | 1.4 | -0.0336 | 0.363 | 0.101 | 0.823 | 0.783 | 1.06 (inactive) | 0.579 | 0.141 | -0.025 | 1.56 (inactive) | 2.04 (inactive) | 1.15 (inactive) | 1.35 | -1.36 (inactive) | 0.054 | 1.2 | -0.439 | -0.0512
[N-]=[N+]=Nc1ccccc1C[C@@]1(C(=O)NCC(O)CO)N=C(c2ccc(OCCCO)cc2)O[C@@H]1c1ccccc1 (stereo not given in full) | 0.134 | -0.243 | -0.073 | 0.165 | 0.513 | 0.706 | 1.1 | -2.46 (inactive) | 0.146 | -0.0994 | 0.376 | -0.558 (inactive) | -1.09 (inactive) | -1.31 (inactive) | 2.81 | 0.883 (inactive) | -0.0021 | -0.264 | -0.405 | -0.151
C=CCNC(=O)[C@H]1[C@@H]2C(=O)O[C@@H](c3ccccc3)[C@@H](c3ccccc3)N2[C@@H](c2ccc(OCCO)cc2)[C@]12C(=O)Nc1ccc(C#CC3(O)CCCCCC3)cc12 | 0.604 | 0.648 | -0.0065 | 1.1 | 1.54 | 1.43 | 1.1 | -0.486 (inactive) | 0.229 | 0.306 | 1.53 | 2.3 (inactive) | 1.42 (inactive) | 5.09 (inactive) | 2.11 | 1.61 (inactive) | 0.323 | 1.4 | 1.08 | 0.0432
